# This is a sample that favours compounds with a hit; in the whole collection about 3.4% have one here.
# MITF primary = MITF inhibitors, primary screen, biochemical, AlphaScreen, human. inhibition, % at 2.6 µM. actives 0.91% (n = 650,000). Microphthalmia-associated transcription factor (Homo sapiens), O75030. AlphaScreen MITF homodimerization, bead proximity signal; in the data active = inhibition above about 50%
# FBW7 act = FBW7 E3 ligase activators, primary screen, biochemical, AlphaScreen, human. normalized activity (activation), % at 26.1 µM. AlphaScreen FBW7–phospho-cyclin E peptide binding, activator screen. F-box/WD repeat-containing protein 7 (Homo sapiens), Q969H0. AID 1259310, 2017. actives 0.13% (n = 650,000); in the data active = normalized activity above about 1.9%;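 also: purified mutant Fbw7 with reduced substrate affinity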
# GPR151 ag = activators of human GPR151, primary screen, cell-based, PathHunter beta-arrestin, luminescence; actives 1% (n = 650,000); AID 1508602, 2020; PathHunter beta-arrestin GPR151 cells; activation, % at 11.2 µM; G-protein coupled receptor 151 (Homo sapiens), Q8TDV0; in the data active = activation above about 4.9%
# Target sequence (Q8TDV0 whole entry, looked up): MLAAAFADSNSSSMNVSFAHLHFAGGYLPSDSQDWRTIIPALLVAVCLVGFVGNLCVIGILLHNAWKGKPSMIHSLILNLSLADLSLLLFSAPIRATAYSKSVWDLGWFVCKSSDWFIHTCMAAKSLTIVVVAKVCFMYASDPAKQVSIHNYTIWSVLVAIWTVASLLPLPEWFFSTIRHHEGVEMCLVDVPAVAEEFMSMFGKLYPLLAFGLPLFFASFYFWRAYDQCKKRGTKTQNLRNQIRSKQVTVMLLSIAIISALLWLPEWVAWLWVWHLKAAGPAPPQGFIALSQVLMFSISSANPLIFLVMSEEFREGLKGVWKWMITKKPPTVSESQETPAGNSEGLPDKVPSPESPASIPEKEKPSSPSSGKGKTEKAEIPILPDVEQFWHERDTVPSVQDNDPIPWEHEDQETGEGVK
# TEAD-YAP inh = TEAD-YAP interaction inhibition, primary screen, TEAD-YAP interaction inhibitor project, luminescence, HEK-TIYL cells. TEAD-Gal4/YAP UAS-luciferase luminescence. inhibition, % at 9.12 µM. actives 1.4% (n = 640,000). AID 1259422, 2018; in the data active = inhibition above about 32%
# GPR151 conf act = GPR151 activators, triplicate retest, confirmation, cell-based, PathHunter beta-arrestin, luminescence | shares compounds with GPR151 ag | activation, % at 11.2 µM | GPR151 PathHunter beta-arrestin cells, 90 min; % of EA-reagent control over plate median | 6,700 tested, under 10 active;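 active = mean percent activation across replicates above the confirmation screen cutoff of 4.91%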
# GPR119 ag = GPR119 activators in beta-arrestin cells, counter-screen for GPR151 activator project, cell-based, PathHunter beta-arrestin, luminescence, triplicate; 90 min; 0 = compound-well median, 100 = enzyme-acceptor control; actives 0.3% (n = 6,700); AID 1508611, 2020; shares compounds with GPR151 ag; activation, % at 11.2 µM;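 active = mean percent activation in the counterscreen above 29.09%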;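 also: counterscreen on off-target GPR119 to flag nonselective hits from the GPR151 activator screen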
# Hits are given with their value; . = inactive; / = no result shown.
SMILES,MITF primary,FBW7 act,GPR151 ag,TEAD-YAP inh,GPR151 conf act,GPR119 ag
CCN(CC)c1ccc(Nc2nc(Nc3ccc(N(CC)CC)cc3)nc(Sc3nc4ccccc4s3)n2)cc1,.,.,.,.,/,/
COc1ccc(CN2CCC(N3CCCCC3)CC2)cc1OC,.,.,.,.,/,/
COc1cc(OC)cc(-c2noc(C3CCN(S(=O)(=O)c4ccc(Cl)cc4)CC3)n2)c1,.,.,5.2,.,.,.
Cc1ccccc1CNC(=O)C(=O)NCc1ccc2c(c1)OCO2,.,.,5.4,.,.,.
CCOc1ccccc1N(CC(=O)N1CCCC1)S(=O)(=O)c1ccc(C)cc1,.,.,6.0,.,.,.
CCn1nc(-c2ccc(Cl)c(Cl)c2)nc2c(=O)n(C)c(=O)nc1-2,.,.,.,.,/,/
Cc1ccc2nc(-c3ccc4c(c3)NC(=O)CO4)cn2c1,.,.,.,.,/,/
Nc1ccc(N2C(=O)c3cccc4cccc(c34)C2=O)cc1,.,.,.,.,/,/
O=C(Cc1ccc(Cl)cc1)Nc1ccc(S(=O)(=O)N2CCCC2)cc1,.,.,.,.,/,/
CC(C)C(=O)Nc1ccc(S(=O)(=O)NCC2(c3ccccc3)CCOCC2)cc1,.,.,5.2,.,.,.
COc1ccc(C2C(C#N)=C(N)Oc3cc(N)ccc32)cc1Br (stereo not given),.,.,7.6,.,.,.
Cc1ccc(-n2c(SCC(=O)N3CCCC3)nc3c(sc(=S)n3-c3cc(C)ccc3F)c2=O)cc1,.,.,6.7,.,.,.
Fc1cnc(Nc2ccc(Cn3cccn3)cc2)nc1-c1cc(N2CCOCC2)cc(C(F)(F)F)c1,.,.,.,.,/,/
NS(=O)(=O)c1ccc(CCNCC(O)COCc2ccc3c(c2)OCO3)cc1 (stereo not given),.,.,.,.,/,/
CN(C)CCNC(=O)C(=O)NCC1OCCN1S(=O)(=O)c1cccs1 (stereo not given),.,.,6.3,.,.,.
CN(Cc1n[nH]c2c1CCCCC2)C(=O)CCc1nnc(C2CCCCC2)o1,.,.,.,.,/,/
CN(CC(=O)NCc1ccccn1)S(=O)(=O)c1ccc(F)cc1,.,.,.,.,/,/
COc1ccccc1Nc1nc(Cl)ccc1[N+](=O)[O-],.,.,5.0,.,.,.
CC(C)(C)n1nc2c(c1NC(=O)c1cccc(F)c1)CSC2,.,.,.,.,/,/
Clc1cc(Br)ccc1OCCOCCn1ccnc1,.,.,.,.,/,/
COc1ccccc1CNC(=O)c1nnn(Cc2ccccc2)c1N,.,.,14,.,.,.
O=C(Cn1cncn1)N/N=C/c1cccc([N+](=O)[O-])c1,.,.,.,.,/,/
O=C1CN(S(=O)(=O)c2cccc(Cl)c2Cl)c2ccccc2N1,.,.,6.8,.,.,.
c1cc(-c2ccc3nc(-c4ccncc4)[nH]c3c2)ccn1,.,.,.,.,/,/
Cc1cccc(OCC(O)CN2CCCCCC2)c1C (stereo not given),.,.,9.8,.,.,.
SMILES,MITF primary,FBW7 act,GPR151 ag,TEAD-YAP inh,GPR151 conf act,GPR119 ag
CCCCC(=O)Nc1nnc(S(=O)(=O)N(CC)c2ccc(Cl)cc2)s1,.,.,5.7,.,.,.
COC(=O)c1ccccc1NC(=O)C(C)C,.,.,5.3,.,.,.
Cc1ccc(NC(=O)/C(=C/c2cccc([N+](=O)[O-])c2)NC(=O)c2cccs2)c(Br)c1,.,.,6.9,.,5.5,.
C#CCn1c(=NC(=O)C2CC2)sc2cc(S(C)(=O)=O)ccc21,.,.,6.5,.,.,.
NS(=O)(=O)c1ccc(CCNC(=O)c2cccc(C#CC3(O)CCCCC3)c2)cc1,.,.,5.0,.,.,.
FC(F)(F)c1ccc(Cn2cnc3c(NC4CCN(Cc5ccccc5)CC4)nc(Nc4ccc(C(F)(F)F)cc4)nc32)cc1,.,.,5.9,.,.,.
Cc1ccc(S(=O)(=O)N(CC(=O)N2CCCC2)Cc2ccccc2)cc1,.,.,.,.,/,/
CC(C)(C)C(=O)CC(=O)Nc1cc(N)ccc1Cl,.,.,.,.,/,/
Cc1ccc(NC(=O)CSC2=C(C#N)C(c3ccco3)C3=C(CCCC3=O)N2)cc1C (stereo not given),.,.,.,.,/,/
Cc1cc(C)c2c(NCc3ccc(C)o3)n[nH]c2n1,.,.,.,.,/,/
CS(=O)(=O)N1CCCCC1C(=O)N(CC1CCCO1)c1nc2ccccc2s1 (stereo not given),.,.,.,.,/,/
